Results published in PubChem BioAssay.
The source made the active and inactive calls. Unless noted, no rule for the calls is given here.

Legend:
[1] = tested on: Wnt5a (protein binding on small-molecule microarray); assay: Wnt5a binders on small-molecule microarray, primary screen, biophysical, 635/667 nm fluorescence (AID 1142); conditions: 635 nm fluorescence, higher = more signal;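 also: fluorescence read at 667 nm with signal to noise per printed feature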
[2] = cell viability in Huh7 cells, primary screen, cytotoxicity control for HCV replication inhibitor project, CellTiter-Glo luminescence, basal, 48 h (AID 1143); conditions: Huh7 HCV replicon, higher = more signal, called active from +8 up or from −8 down;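 also: Huh7 hepatoma cells carrying a hepatitis C replication reporter with no stimulus; test concentration not given here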
[3] = P. aeruginosa biofilm formation inhibitors, primary screen, PAO1 strain, BacTiter-Glo luminescence, LB-PBS (AID 1144); conditions: 12 h, higher = more signal
[4] = CREB reporter modulators without forskolin, primary screen, cell-based, PC12, CRE-LacZ reporter, unstimulated (AID 1145); conditions: no forskolin, luminescence, 4.5 h, higher = more signal, called active from +8 up or from −8 down
[5] = CREB reporter modulators under forskolin, primary screen, cell-based, PC12, CRE-LacZ reporter, forskolin-stimulated (AID 1146); conditions: luminescence, 4.5 h, higher = more signal, called active from +8 up or from −8 down;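 also: PC12 cells with 6xCRE LacZ reporter stimulated by forskolin 10 µM; beta-galactosidase reporter signal reflecting CREB driven transcription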
[6] = target: Streptavidin (Streptomyces avidinii) (UniProt P22629); assay: streptavidin binders on small-molecule microarray, primary screen, artefact control for SMM compound annotation, biophysical, 635/667 nm fluorescence (AID 1147); conditions: streptavidin binding, higher = more signal;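 also: signal reflects streptavidin binding to arrayed compounds as a control protein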
[7] = small-molecule binders of probe aInhba, primary screen, biochemical, small-molecule microarray, 635/667 nm fluorescence (AID 1148); conditions: higher = more signal;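 also: score merges 667nm spot fluorescence with signal-to-noise for antibody binding to printed compounds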
Torsin-1A (Homo sapiens) [8] = target: Torsin-1A (Homo sapiens) (UniProt O14656); assay: torsin A binders from cell lysate, primary screen, small-molecule microarray, wild-type, 635/667 nm (AID 1149); conditions: COS7 hTOR1A-WT lysate, 635 nm fluorescence, higher = more signal
Torsin-1A (Homo sapiens) [9] = target: Torsin-1A (Homo sapiens) (UniProt O14656); assay: small-molecule binders of mutant TOR1A in lysate, primary screen, cell lysate, small-molecule microarray, COS7 lysate, 635/667 nm fluorescence (AID 1150); conditions: COS7 hTOR1A mutant lysate, 635 nm fluorescence, higher = more signal;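 also: score pools 667 nm emission and signal to noise measuring lysate protein binding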
[10] = tested on: Sonic hedgehog protein (Shh); assay: small-molecule binders of Shh protein, primary screen, biochemical, small-molecule microarray, 635/667 nm fluorescence (AID 1151); conditions: small-molecule microarray binding, 635 nm fluorescence; higher = more signal;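 also: Shh protein binding to compounds spotted on small-molecule microarray slides; score combines spot fluorescence intensity with signal-to-noise across triplicate slides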
[11] = E. coli DRC41 culture turbidity changes, primary screen, E. coli filamentation inducer project, strain DRC41, OD650, 48 h (AID 1152);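 also: E. coli MC1000 strain DRC41 lacking acrAB efflux pump and sulA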; conditions: E. coli DRC41 (acrAB sulA), higher = more signal, called active from +8 up or from −8 down
[12] = small-molecule binders of probe aLefty1, primary screen, biochemical, small-molecule microarray, 635/667 nm fluorescence (AID 1153); conditions: higher = more signal;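 also: score merges spot fluorescence with signal-to-noise ratio from the scanned slide images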
[13] = PSAC antagonists in infected red cells, primary screen, cell-based, P. falciparum Indochina, OD700, 1 h (AID 1154); conditions: P. falciparum Indochina infected RBC osmotic lysis, higher = more signal, called active from +8 up or from −8 down
[14] = PSAC antagonists in infected red cells, primary screen, cell-based, P. falciparum Indochina, OD700, 2 h (AID 1155);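 also: lysis reports solute entry through the parasite surface anion channel PSAC; channel blockers reduce lysis of infected cells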; conditions: P. falciparum Indochina infected erythrocytes, osmotic lysis OD700; higher = more signal, called active from +8 up or from −8 down
[15] = osmotic lysis modulators in infected erythrocytes, primary screen, PSAC antagonist project, cell-based, P. falciparum Indochina, OD700, 3 h (AID 1156); conditions: higher = more signal, called active from +8 up or from −8 down
[16] = PSAC antagonists in infected red cells, primary screen, cell-based, P. falciparum Indochina, OD700, 18 h (AID 1157); conditions: P. falciparum Indochina infected erythrocytes, osmotic lysis OD700, 18 h; higher = more signal, called active from +8 up or from −8 down
[17] = modulators of S6 phosphorylation in cells, primary screen, cell-based, A549, cytoblot, luminescence, serum-stimulated (AID 1158); conditions: A549 phospho-S6 cytoblot, 5 h, higher = more signal;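 also: serum-stimulated A549 lung adenocarcinoma cells; signal is phosphorylated S6 detected by cytoblot immunostaining with HRP secondary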
[18] = target: NADPH oxidase 2 (Homo sapiens) (UniProt P04839); assay: NOX2-dependent H2O2 signal modulators, primary screen, NOX inhibitor project, cell-based, HEK293-NOX2, PMA-stimulated, Amplex Red fluorescence (AID 1159); conditions: 45 min, higher = more signal, called active from +8 up or from −8 down; also: test concentration not given here
[19] = target: NADPH oxidase 4 (Homo sapiens) (UniProt Q9NPH5); assay: NOX4-dependent H2O2 signal modulators, primary screen, NOX inhibitor project, cell-based, HEK293-NOX4, tetracycline-induced, Amplex Red fluorescence (AID 1160); conditions: 45 min, higher = more signal, called active from +8 up or from −8 down
[20] = target: NADPH oxidase 5 (Homo sapiens) (UniProt Q96PH1); assay: NOX5-dependent H2O2 signal modulators, primary screen, NOX inhibitor project, cell-based, HEK293-NOX5, Amplex Red fluorescence (AID 1161); conditions: HEK293-NOX5, ionomycin, 45 min, higher = more signal
Sequence of NADPH oxidase 5 (Homo sapiens) (Q96PH1 whole entry, looked up): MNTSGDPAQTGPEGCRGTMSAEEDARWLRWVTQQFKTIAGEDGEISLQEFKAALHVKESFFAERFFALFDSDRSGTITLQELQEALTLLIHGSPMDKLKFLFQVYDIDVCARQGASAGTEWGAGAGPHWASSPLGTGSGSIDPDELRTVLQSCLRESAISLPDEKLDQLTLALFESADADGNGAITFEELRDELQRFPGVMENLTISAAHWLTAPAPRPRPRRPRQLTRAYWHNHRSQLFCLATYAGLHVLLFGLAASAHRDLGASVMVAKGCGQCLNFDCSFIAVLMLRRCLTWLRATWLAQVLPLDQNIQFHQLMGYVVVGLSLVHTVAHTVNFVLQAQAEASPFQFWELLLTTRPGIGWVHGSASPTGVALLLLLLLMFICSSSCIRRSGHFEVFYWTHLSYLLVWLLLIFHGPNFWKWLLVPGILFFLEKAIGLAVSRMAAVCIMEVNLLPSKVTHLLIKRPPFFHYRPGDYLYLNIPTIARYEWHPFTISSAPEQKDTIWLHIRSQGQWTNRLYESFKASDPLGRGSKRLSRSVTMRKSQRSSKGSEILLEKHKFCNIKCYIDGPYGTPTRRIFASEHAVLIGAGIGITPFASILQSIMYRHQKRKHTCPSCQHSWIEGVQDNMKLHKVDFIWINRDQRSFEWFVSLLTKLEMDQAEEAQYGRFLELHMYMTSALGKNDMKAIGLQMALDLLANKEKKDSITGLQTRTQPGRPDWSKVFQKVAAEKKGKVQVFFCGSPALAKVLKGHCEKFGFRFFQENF

Sequence of NADPH oxidase 2 (Homo sapiens) (P04839 whole entry, looked up): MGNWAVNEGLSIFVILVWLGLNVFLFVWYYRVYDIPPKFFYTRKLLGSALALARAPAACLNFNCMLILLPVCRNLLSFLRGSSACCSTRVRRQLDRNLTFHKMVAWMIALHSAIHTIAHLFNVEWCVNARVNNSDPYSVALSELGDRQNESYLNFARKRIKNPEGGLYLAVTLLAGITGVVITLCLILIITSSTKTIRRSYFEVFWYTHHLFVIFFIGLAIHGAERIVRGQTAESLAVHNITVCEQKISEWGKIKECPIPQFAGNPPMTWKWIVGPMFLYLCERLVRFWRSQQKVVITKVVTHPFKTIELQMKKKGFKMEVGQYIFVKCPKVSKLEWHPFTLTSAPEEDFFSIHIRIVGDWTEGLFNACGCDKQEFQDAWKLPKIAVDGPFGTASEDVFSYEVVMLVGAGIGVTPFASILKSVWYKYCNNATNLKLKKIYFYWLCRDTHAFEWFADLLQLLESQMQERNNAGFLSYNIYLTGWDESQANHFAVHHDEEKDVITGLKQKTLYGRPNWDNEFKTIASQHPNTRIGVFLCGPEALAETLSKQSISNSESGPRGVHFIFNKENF
Sequence of Torsin-1A (Homo sapiens) (O14656 whole entry, looked up): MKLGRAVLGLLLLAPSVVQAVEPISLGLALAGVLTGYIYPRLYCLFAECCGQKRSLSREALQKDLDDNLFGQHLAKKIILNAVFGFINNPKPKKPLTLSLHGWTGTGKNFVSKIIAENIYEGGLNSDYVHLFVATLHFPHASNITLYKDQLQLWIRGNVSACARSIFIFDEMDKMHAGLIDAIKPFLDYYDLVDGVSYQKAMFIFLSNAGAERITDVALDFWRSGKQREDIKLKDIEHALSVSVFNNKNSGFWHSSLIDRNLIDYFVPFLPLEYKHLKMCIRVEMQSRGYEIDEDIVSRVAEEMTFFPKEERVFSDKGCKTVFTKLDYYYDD
Sequence of Streptavidin (Streptomyces avidinii) (P22629 whole entry, looked up): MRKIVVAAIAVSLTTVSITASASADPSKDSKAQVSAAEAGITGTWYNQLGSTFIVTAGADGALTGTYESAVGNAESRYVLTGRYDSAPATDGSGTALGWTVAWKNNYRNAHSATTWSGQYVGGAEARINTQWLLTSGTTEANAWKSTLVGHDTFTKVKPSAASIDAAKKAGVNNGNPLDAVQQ
Sequence of NADPH oxidase 4 (Homo sapiens) (Q9NPH5 whole entry, looked up): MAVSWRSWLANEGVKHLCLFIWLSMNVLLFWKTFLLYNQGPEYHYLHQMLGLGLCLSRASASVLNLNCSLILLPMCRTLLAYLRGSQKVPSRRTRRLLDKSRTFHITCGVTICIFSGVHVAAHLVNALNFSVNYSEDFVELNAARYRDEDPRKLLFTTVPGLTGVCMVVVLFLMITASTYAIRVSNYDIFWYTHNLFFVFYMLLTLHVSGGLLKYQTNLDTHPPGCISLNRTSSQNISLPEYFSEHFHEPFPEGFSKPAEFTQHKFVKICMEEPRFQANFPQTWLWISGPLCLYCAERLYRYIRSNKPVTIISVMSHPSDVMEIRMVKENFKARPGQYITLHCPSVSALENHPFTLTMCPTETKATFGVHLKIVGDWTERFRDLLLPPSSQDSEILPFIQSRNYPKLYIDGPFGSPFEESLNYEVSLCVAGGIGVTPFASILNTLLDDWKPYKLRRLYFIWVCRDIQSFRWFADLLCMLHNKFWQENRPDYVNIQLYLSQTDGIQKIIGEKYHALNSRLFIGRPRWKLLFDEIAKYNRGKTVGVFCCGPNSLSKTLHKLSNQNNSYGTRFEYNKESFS

Row | Compound | composite z-score [1] | z-score [2] | z-score [3] | z-score [4] | z-score [5] | composite z-score [6] | composite z-score [7] | composite z-score (Torsin-1A (Homo sapiens) [8]) | composite z-score (Torsin-1A (Homo sapiens) [9]) | composite z-score [10] | z-score [11] | composite z-score [12] | z-score [13] | z-score [14] | z-score [15] | z-score [16] | z-score [17] | z-score [18] | z-score [19] | z-score [20]
1 | O=C1OCCC/C=C\[C@H]2OC34C=CCN(Cc5ccccc5)C(=O)[C@H]3N(CCCO)C(=O)[C@@H]4C12 (stereo not given in full) | -0.597 | -0.639 (inactive) | 2.87 (inactive) | 0.593 (inactive) | -0.59 (inactive) | -1.1 | -0.176 | -1.14 | -2.13 | -0.85 | 0.616 (inactive) | 0.042 | 1.21 (inactive) | 0.486 (inactive) | -0.0156 (inactive) | 0.211 (inactive) | -0.506 | 1.76 (inactive) | -1.71 (inactive) | 2.38
2 | C=C(COC)/C(=C/C[C@@H](OC(=O)c1ccncc1)c1ccc(CO)o1)c1cc(C(=O)OC)ccc1OC | 1.08 | -0.158 (inactive) | -0.985 (inactive) | 0.904 (inactive) | 1.31 (inactive) | 0.207 | -0.0645 | 1.1 | 0.756 | 2.17 | 0.855 (inactive) | 0.062 | 3.87 (inactive) | 0.453 (inactive) | 1.57 (inactive) | 0.308 (inactive) | 0.934 | -0.631 (inactive) | -0.124 (inactive) | -0.495
3 | COc1cccc(-c2cccc(=O)o2)c1 | 0.595 | 0.064 (inactive) | 0.77 (inactive) | -0.228 (inactive) | -0.977 (inactive) | 0.438 | 0.177 | 0.0114 | 0.698 | -0.207 | 0.0997 (inactive) | 0.565 | 10.4 (active) | 1.6 (inactive) | -0.685 (inactive) | 0.611 (inactive) | -0.684 | 0.705 (inactive) | -1.15 (inactive) | -1.47
4 | COCCOC(=O)N1C(=O)[C@@]2(c3cc(C#CCNC(N)=O)ccc31)[C@H](C(=O)N1CCN(c3ncccn3)CC1)[C@H]1C(=O)O[C@H](c3ccccc3)[C@H](c3ccccc3)N1[C@@H]2c1ccc(OCCO)cc1 | 0.344 | 0.0164 (inactive) | -0.82 (inactive) | 1.04 (inactive) | -0.0748 (inactive) | 0.619 | 0.0154 | 1.44 | 0.453 | 0.911 | -0.492 (inactive) | 0.267 | 6.11 (inactive) | 1.93 (inactive) | 1.26 (inactive) | 0.778 (inactive) | -0.319 | 1.64 (inactive) | 0.971 (inactive) | -0.121
5 | C=C[C@@H](COC(=O)OC(C)(C)C)N(Cc1ccc(OC)cc1)S(=O)(=O)c1ccc(Br)cc1 | 0.0249 | -1.75 (inactive) | 0.551 (inactive) | 3.04 (inactive) | 1.88 (inactive) | 0.603 | -0.0332 | 0.604 | 0.299 | 1.57 | -1.13 (inactive) | -0.0094 | 1.4 (inactive) | -0.0352 (inactive) | -0.856 (inactive) | -0.0871 (inactive) | -0.273 | -0.348 (inactive) | 0.525 (inactive) | -1.28
6 | COC(=O)[C@@]1(Cc2ccc(OC)cc2)[C@H]2c3cc(C(=O)N(C)C)n(C)c3C[C@H]2CN1C(=O)c1ccccc1 | 0.485 | -3.59 (inactive) | 0.584 (inactive) | 0.0041 (inactive) | 0.0225 (inactive) | 1.77 | 0.706 | -0.0231 | 0.777 | 0.418 | -2.89 (inactive) | 1.56 | 1.98 (inactive) | 0.451 (inactive) | 1.07 (inactive) | 1.16 (inactive) | 0.775 | 1.12 (inactive) | 1.77 (inactive) | 2.16
7 | C[N+](C)(C)CCCCNC(=O)[C@@H]1C[C@@H]2C(=O)N[C@@H](Cc3ccccc3)C(=O)N2[C@@H]1c1cccc(OCCO)c1 | 0.175 | -0.36 (inactive) | -0.314 (inactive) | -0.26 (inactive) | -0.471 (inactive) | -1.02 | -0.179 | 0.938 | 0.713 | 1.91 | 1.04 (inactive) | -0.0094 | 3.16 (inactive) | 0.469 (inactive) | -1.44 (inactive) | 0.13 (inactive) | 1.91 | -0.682 (inactive) | -0.331 (inactive) | 0.856
8 | O=C1C2C=CC(C(O)c3cc(C(F)(F)F)cc(C(F)(F)F)c3)N(n3cnnc3)C2C(=O)N1Cc1ccccc1 (stereo not given) | -0.484 | -1.34 (inactive) | -1.12 (inactive) | 0.089 (inactive) | 0.753 (inactive) | 0.0422 | -0.0719 | -0.808 | -0.0144 | -0.755 | -0.546 (inactive) | 0.197 | 1.56 (inactive) | 1.11 (inactive) | 1.69 (inactive) | 0.833 (inactive) | -0.241 | -0.497 (inactive) | -0.889 (inactive) | -0.379
9 | CC(C)[Si](C#Cc1ccc(Oc2ccccc2)cc1)(O[Si](C#Cc1ccc(Oc2ccccc2)cc1)(C(C)C)C(C)C)C(C)C | 0.253 | 0.479 (inactive) | -0.614 (inactive) | 0.6 (inactive) | -0.378 (inactive) | -0.286 | 0.0403 | 0.567 | 0.514 | 1.05 | 0.555 (inactive) | -0.103 | 2.62 (inactive) | 1.85 (inactive) | 0.226 (inactive) | 1.39 (inactive) | 0.335 | 1.49 (inactive) | 1.46 (inactive) | -1.34
